In PubChem BioAssay (NCI):
About 83,000 compounds went through this panel and 20% of them were active in at least one assay; those are over-represented in the sample as a whole.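 Cells were grown in 96-well plates and exposed to the test compound at a single concentration for 48 hours; results are reported as percent growth, with values below 10 considered active.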 Calls of active or inactive are those of the source.

Legend:
Assay in all cases: NCI-60 one-dose screen, 48 h (100 = growth as untreated, 0 = no growth, -100 = all killed)
Conditions in all cases: 10 µM unless noted
SK-MEL-2 melanoma = test system: SK-MEL-2 melanoma
EKVX NSCLC = test system: EKVX NSCLC
SN12C renal = test system: SN12C renal
UO-31 renal = test system: UO-31 renal
TK-10 renal = test system: TK-10 renal
ACHN renal = test system: ACHN renal
CAKI-1 renal = test system: CAKI-1 renal
A498 renal = test system: A498 renal
CCRF-CEM leukemia = test system: CCRF-CEM leukemia
MOLT-4 leukemia = test system: MOLT-4 leukemia
SR leukemia = test system: SR leukemia
RPMI-8226 leukemia = test system: RPMI-8226 leukemia
OVCAR-8 ovarian = test system: OVCAR-8 ovarian
OVCAR-5 ovarian = test system: OVCAR-5 ovarian
OVCAR-4 ovarian = test system: OVCAR-4 ovarian
SK-OV-3 ovarian = test system: SK-OV-3 ovarian
IGROV1 ovarian = test system: IGROV1 ovarian
OVCAR-3 ovarian = test system: OVCAR-3 ovarian
HS 578T breast = test system: HS 578T breast
NCI/ADR-RES ovarian = test system: NCI/ADR-RES ovarian

Measured: growth

COC(=O)CCC/C=C\C[C@H]1C=CC(=O)/C1=C/C[C@@H](O)C/C=C\CC(F)(F)F
active: SK-MEL-2 melanoma -3.66% | SN12C renal -6.2% | UO-31 renal -68.9% | TK-10 renal -2.5% | ACHN renal -47.7% | CAKI-1 renal 1.42% | CCRF-CEM leukemia -9.32% | MOLT-4 leukemia 2.73% | SR leukemia 4% | RPMI-8226 leukemia -11.8% | OVCAR-8 ovarian 8.95% | OVCAR-3 ovarian -3.96%
inactive: EKVX NSCLC 47.1% | A498 renal 109% | OVCAR-5 ovarian 39% | OVCAR-4 ovarian 34% | SK-OV-3 ovarian 77.4% | IGROV1 ovarian 12.1% | HS 578T breast 41.9% | NCI/ADR-RES ovarian 14%

CC1=C(C(=O)Nc2ccccc2)C(c2ccc3c(c2)OCO3)NC(=S)N1 (stereo not given)
inactive: SK-MEL-2 melanoma 106% | EKVX NSCLC 107% | SN12C renal 104% | UO-31 renal 88.2% | TK-10 renal 97.8% | ACHN renal 107% | CAKI-1 renal 97.1% | A498 renal 114% | CCRF-CEM leukemia 115% | MOLT-4 leukemia 112% | SR leukemia 99.2% | RPMI-8226 leukemia 109% | OVCAR-8 ovarian 104% | OVCAR-5 ovarian 115% | OVCAR-4 ovarian 114% | SK-OV-3 ovarian 110% | IGROV1 ovarian 103% | OVCAR-3 ovarian 110% | HS 578T breast 105% | NCI/ADR-RES ovarian 106%

O=C(Nc1ncc(Cc2cc(C(F)(F)F)ccc2Cl)s1)c1cccs1
inactive: SK-MEL-2 melanoma 45% | EKVX NSCLC 57.3% | SN12C renal 70.9% | UO-31 renal 58.9% | TK-10 renal 71.7% | ACHN renal 67.2% | CAKI-1 renal 41.7% | A498 renal 62.2% | CCRF-CEM leukemia 45.4% | MOLT-4 leukemia 29.4% | SR leukemia 16.1% | RPMI-8226 leukemia 55.7% | OVCAR-8 ovarian 68.6% | OVCAR-5 ovarian 83.9% | OVCAR-4 ovarian 63.4% | SK-OV-3 ovarian 69.2% | IGROV1 ovarian 52.7% | OVCAR-3 ovarian 50.5% | HS 578T breast 71% | NCI/ADR-RES ovarian 29.7%

C=CCC(CCCC)(C(=O)OCC)C(=O)OCC
inactive: SK-MEL-2 melanoma 100% | EKVX NSCLC 114% | SN12C renal 110% | UO-31 renal 85.3% | TK-10 renal 104% | ACHN renal 102% | CAKI-1 renal 96.7% | A498 renal 111% | CCRF-CEM leukemia 93.2% | MOLT-4 leukemia 108% | SR leukemia 95.9% | RPMI-8226 leukemia 94.8% | OVCAR-8 ovarian 102% | OVCAR-5 ovarian 106% | OVCAR-4 ovarian 116% | SK-OV-3 ovarian 117% | IGROV1 ovarian 119% | OVCAR-3 ovarian 118% | HS 578T breast 127% | NCI/ADR-RES ovarian 108%

Cn1cc(-c2nn3cc(-c4cccs4)nc3s2)c2cc(F)ccc21
inactive: SK-MEL-2 melanoma 35% | EKVX NSCLC 47.7% | SN12C renal 36% | UO-31 renal 35.8% | TK-10 renal 53.7% | ACHN renal 43.5% | CAKI-1 renal 27.8% | CCRF-CEM leukemia 21.9% | MOLT-4 leukemia 22.3% | SR leukemia 11.8% | RPMI-8226 leukemia 31.2% | OVCAR-8 ovarian 51.4% | OVCAR-5 ovarian 42.7% | OVCAR-4 ovarian 60.5% | SK-OV-3 ovarian 44.9% | IGROV1 ovarian 35.3% | NCI/ADR-RES ovarian 21.1%
active: A498 renal 7.55% | OVCAR-3 ovarian 5.2% | HS 578T breast 1.66%

O=C(O)c1cn(C2CC2)c2cc(N3CCN(C(=O)Nc4nc(-c5ccc(Br)cc5)cs4)CC3)c(F)cc2c1=O
active: SK-MEL-2 melanoma -17% | SN12C renal 6.36% | A498 renal -7.91% | CCRF-CEM leukemia 6.67% | MOLT-4 leukemia 8.35% | RPMI-8226 leukemia -9.26% | SK-OV-3 ovarian 0.843% | OVCAR-3 ovarian 8.58% | HS 578T breast 3.4%
inactive: EKVX NSCLC 24.5% | UO-31 renal 14% | TK-10 renal 34.9% | ACHN renal 17% | CAKI-1 renal 42.4% | SR leukemia 21.5% | OVCAR-8 ovarian 10% | OVCAR-5 ovarian 32.5% | OVCAR-4 ovarian 26.6% | IGROV1 ovarian 28.8% | NCI/ADR-RES ovarian 69.4%

Nc1ccc(-c2csc(-n3[nH]c(=O)ccc3=O)n2)cc1
inactive: SK-MEL-2 melanoma 109% | EKVX NSCLC 88.4% | SN12C renal 103% | UO-31 renal 84.1% | TK-10 renal 120% | ACHN renal 99.5% | CAKI-1 renal 94% | A498 renal 103% | CCRF-CEM leukemia 96.4% | MOLT-4 leukemia 87.6% | SR leukemia 102% | RPMI-8226 leukemia 97.3% | OVCAR-8 ovarian 101% | OVCAR-5 ovarian 108% | OVCAR-4 ovarian 101% | SK-OV-3 ovarian 112% | IGROV1 ovarian 99% | OVCAR-3 ovarian 113% | HS 578T breast 100% | NCI/ADR-RES ovarian 94.4%

CN1CCN(C(=S)SCCCCOc2cc(=O)oc3ccccc23)CC1
inactive: SK-MEL-2 melanoma 73.9% | EKVX NSCLC 88.1% | SN12C renal 88.5% | UO-31 renal 72.3% | TK-10 renal 93.3% | ACHN renal 92.9% | CAKI-1 renal 93.7% | A498 renal 74.7% | CCRF-CEM leukemia 72.5% | MOLT-4 leukemia 73.2% | SR leukemia 67.4% | RPMI-8226 leukemia 64.8% | OVCAR-8 ovarian 78.4% | OVCAR-5 ovarian 101% | OVCAR-4 ovarian 72.4% | SK-OV-3 ovarian 99.5% | IGROV1 ovarian 102% | OVCAR-3 ovarian 95.8% | HS 578T breast 96.2% | NCI/ADR-RES ovarian 76.2%

CCN(CC)CCN1C(=O)c2c(c(C)c3c(oc4ccc(O)cc43)c2C)C1=O
inactive: SK-MEL-2 melanoma 89% | EKVX NSCLC 83.2% | A498 renal 91.7% | MOLT-4 leukemia 10.2% | SR leukemia 28.5% | OVCAR-5 ovarian 97.6% | OVCAR-4 ovarian 14.9% | SK-OV-3 ovarian 101% | HS 578T breast 72.9% | NCI/ADR-RES ovarian 21.7%
active: SN12C renal -41.9% | UO-31 renal -92.4% | TK-10 renal -13.9% | ACHN renal -80.4% | CAKI-1 renal -6.73% | CCRF-CEM leukemia -14.7% | RPMI-8226 leukemia -37.3% | OVCAR-8 ovarian -5.2% | IGROV1 ovarian 1.64% | OVCAR-3 ovarian -68.2%

CCCCCN(CCCCC)CC(O)c1cc(C)c2ccc3cc(C(C)C)ccc3c2c1 (stereo not given)
inactive: SK-MEL-2 melanoma 82.6% | EKVX NSCLC 63.2% | UO-31 renal 51.8% | TK-10 renal 75.5% | CAKI-1 renal 57.7% | A498 renal 19.5% | OVCAR-4 ovarian 19.4% | SK-OV-3 ovarian 85.6%
active: SN12C renal -52.9% | ACHN renal -77.8% | CCRF-CEM leukemia -7.34% | MOLT-4 leukemia -21.5% | SR leukemia -12.9% | RPMI-8226 leukemia -18.6% | OVCAR-8 ovarian -35.9% | OVCAR-5 ovarian -28.2% | IGROV1 ovarian -12.8% | OVCAR-3 ovarian -47.7% | HS 578T breast -24% | NCI/ADR-RES ovarian -54.6%

COc1ccc2nc(Cl)c(/C=C3\CC(c4ccccc4)=NN(c4ccccc4)C3=O)cc2c1
inactive: SK-MEL-2 melanoma 63.4% | EKVX NSCLC 67.7% | SN12C renal 72.3% | UO-31 renal 61.7% | TK-10 renal 78.6% | ACHN renal 18.4% | CAKI-1 renal 14.5% | A498 renal 46.9% | CCRF-CEM leukemia 96.9% | MOLT-4 leukemia 79.8% | SR leukemia 76.6% | RPMI-8226 leukemia 97.3% | OVCAR-8 ovarian 41.8% | OVCAR-5 ovarian 93.5% | OVCAR-4 ovarian 37.4% | SK-OV-3 ovarian 46.5% | IGROV1 ovarian 50.7% | OVCAR-3 ovarian 74.4% | HS 578T breast 32.9% | NCI/ADR-RES ovarian 60.2%

CS(=O)(=O)c1nnc(-c2ccccc2)s1
inactive: SK-MEL-2 melanoma 112% | EKVX NSCLC 109% | SN12C renal 105% | TK-10 renal 113% | ACHN renal 83.9% | CAKI-1 renal 94.9% | A498 renal 91.4% | CCRF-CEM leukemia 76.5% | MOLT-4 leukemia 88.1% | SR leukemia 40.3% | RPMI-8226 leukemia 99.5% | OVCAR-8 ovarian 97.4% | OVCAR-5 ovarian 99.3% | OVCAR-4 ovarian 99.5% | SK-OV-3 ovarian 98.8% | IGROV1 ovarian 103% | OVCAR-3 ovarian 99.3% | HS 578T breast 108% | NCI/ADR-RES ovarian 104%
active: UO-31 renal -71.4%

Cc1ccc(-c2nc3nc(-c4ccccc4)nc(N4CCCN(S(C)(=O)=O)CC4)c3o2)cc1
inactive: SK-MEL-2 melanoma 86.2% | EKVX NSCLC 93.7% | SN12C renal 71.8% | UO-31 renal 59.3% | TK-10 renal 66.9% | ACHN renal 46.1% | CAKI-1 renal 63.4% | A498 renal 94.3% | CCRF-CEM leukemia 63.9% | MOLT-4 leukemia 56.3% | SR leukemia 30.8% | RPMI-8226 leukemia 92.5% | OVCAR-8 ovarian 50.7% | OVCAR-5 ovarian 92.5% | OVCAR-4 ovarian 48.2% | SK-OV-3 ovarian 81.3% | IGROV1 ovarian 75.7% | OVCAR-3 ovarian 83.4% | HS 578T breast 86.5% | NCI/ADR-RES ovarian 56.2%

CC(=O)c1ccc(Nc2nccc(-c3ccc4ccccc4c3)n2)cc1
active: A498 renal 1.1%
inactive: SK-MEL-2 melanoma 91.7% | EKVX NSCLC 96.5% | SN12C renal 101% | UO-31 renal 86.1% | TK-10 renal 87.2% | ACHN renal 98.8% | CAKI-1 renal 104% | CCRF-CEM leukemia 88.3% | MOLT-4 leukemia 74.4% | SR leukemia 42.6% | RPMI-8226 leukemia 90% | OVCAR-8 ovarian 96.6% | OVCAR-5 ovarian 99.8% | OVCAR-4 ovarian 105% | SK-OV-3 ovarian 99.3% | IGROV1 ovarian 86.3% | OVCAR-3 ovarian 99.3% | HS 578T breast 86.2% | NCI/ADR-RES ovarian 84%

COc1ccc(/C=C/C(=O)c2cc(OC)c(OC)c(OC)c2)cc1OCC(=O)Nc1nc2ccc(OC(F)(F)F)cc2s1
active: UO-31 renal 3.8% | TK-10 renal -6.47% | ACHN renal -1.17% | CAKI-1 renal 9.57% | MOLT-4 leukemia 0.429% | RPMI-8226 leukemia 6.47% | OVCAR-8 ovarian 3.67% | OVCAR-4 ovarian -7.18% | SK-OV-3 ovarian -11.8% | IGROV1 ovarian -1.97% | OVCAR-3 ovarian -77.3% | HS 578T breast -20.8% | NCI/ADR-RES ovarian -13.5%
inactive: SK-MEL-2 melanoma 45.7% | EKVX NSCLC 62.1% | SN12C renal 19.1% | A498 renal 68.1% | CCRF-CEM leukemia 20.4% | SR leukemia 11.6% | OVCAR-5 ovarian 96.3%

O=C1/C=C/[C@@H](O)[C@@H]2C[C@@H](O)C[C@H]2/C=C/CCC[C@@H](O)CCO1
inactive: SK-MEL-2 melanoma 122% | EKVX NSCLC 82% | SN12C renal 106% | UO-31 renal 108% | TK-10 renal 115% | ACHN renal 104% | CAKI-1 renal 83.7% | A498 renal 66.7% | CCRF-CEM leukemia 116% | MOLT-4 leukemia 106% | SR leukemia 101% | RPMI-8226 leukemia 126% | OVCAR-8 ovarian 66.6% | OVCAR-5 ovarian 113% | OVCAR-4 ovarian 85.4% | SK-OV-3 ovarian 90.3% | IGROV1 ovarian 108% | OVCAR-3 ovarian 106% | HS 578T breast 41.9% | NCI/ADR-RES ovarian 89.2%
